# Source: PubChem BioAssay AID2284326 (EPA ToxCast)
# Inconclusive results are not listed. Active and inactive are the calls of the source. How the source made its calls: active means hit-call score of the fitted dose curve at least 0.9, where 1 is the maximum; inconclusive means response in the unintended direction; inactive means score below 0.9.
# Test system: TPO (gene 7173)
# Test: CCTE_GLTED_hTPO: CCTE's human Thyroperoxidase (hTPO) Inhibition Assay, Great Lakes Toxicology and Ecology Division (GLTED) Lab
# Description: CCTE_GLTED_hTPO is a cell-free, single-readout assay designed to test the inhibitory activity of chemicals toward human thyroperoxidase (TPO) protein. Uninhibited enzyme converts Amplex UltraRed to a fluorescent product. Measurements were taken 0.5 hour after chemical dosing in a 96-well plate. CCTE_GLTED_hTPO is the assay component measured from the CCTE_GLTED_hTPO assay. It is designed to make measurements of enzyme activity, a form of enzyme reporter, as detected with […] by Fluorescence technology.Data from the assay component CCTE_GLTED_hTPO was analyzed at the assay endpoint CCTE_GLTED_hTPO in the positive analysis fitting direction relative to DMSO as the negative control and baseline of activity. Using a type of enzyme reporter (the Amplex UltraRed assay), loss-of-signal activity can be used to understand decreased peroxidase activity in the presence of excess […]. To generalize the intended target to other relatable targets, this assay endpoint is annotated to the 'oxidoreductase' intended target family, where the subfamily is 'peroxidase'.
# […]
Compound,AC50,outcome
O=S(=O)(O)C(F)(F)C(F)(F)C(F)(F)C(F)(F)C(F)(F)C(F)(F)C(F)(F)C(F)(F)F,285 µM (active),–
O=C(O)C(F)(OC(F)(F)C(F)(F)C(F)(F)F)C(F)(F)F (stereo not drawn),40.2 µM (active),–
O=C(O)C(F)(F)C(F)(F)C(F)(F)C(F)(F)C(F)(F)C(F)(F)C(F)(F)C(F)(F)F,–,inactive
